# PubChem BioAssay (NCI)
# This is part of a sample that, as a whole, favours compounds with a hit. Of some 83,000 tested, about 20% had one in any assay.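 Assay: single dose, 48 h. Readout: percent growth (0 = no net growth; negative = cell death). Active: <10.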 The source made the active and inactive calls.
# System: HOP-92 NSCLC
# Test: NCI-60 one-dose screen, 48 h (100 = growth as untreated, 0 = no growth, -100 = all killed)
# Details: 10 µM unless noted
row,Structure (SMILES),growth
1,CC(=O)N1N=C(c2ccc(Cl)cc2)CC1c1c(C)nn(-c2ccccc2)c1N(C)Cc1ccccc1 (configuration not stated),55.2% (inactive)
2,CCCCN1c2nc3ccccc3cc2Sc2cc3ccccc3nc21,28.4% (inactive)
3,Nc1ccn(C2O[C@H](CO)[C@@H](O)[C@@H]2O)c(=O)n1 (some centres not stated),53.8% (inactive)
4,O=c1[nH]c(N2CCC(Cc3ccccc3)CC2)nc2sc3c(c12)CCCC3,91.2% (inactive)
5,Oc1ccccc1/C=N/N1CCCCCC1,50.4% (inactive)
6,CCOC(=O)Nc1cc(-c2ccc(C)c(NS(C)(=O)=O)c2)nn2c(C)nnc12,-10.2% (active)
7,O=C1OC2(c3ccccc31)c1ccccc1-c1ccccc12,96.9% (inactive)
8,Cn1cc(NC(=O)Nc2cc(C(=O)O)n(C)c2)cc1C(=O)O,119% (inactive)
9,Cc1sc2nc(NCCc3cccs3)[nH]c(=O)c2c1C,93.3% (inactive)
10,CN1CCN(CCCOc2ccc3ncnc(Nc4ccc(OCc5cccc(F)c5)c(Cl)c4)c3c2)CC1,35% (inactive)
11,NC(=O)NS(=O)(=O)c1ccc(N2N=C(C(F)(F)F)CC2c2cc(C(F)(F)F)cc(C(F)(F)F)c2)cc1 (configuration not stated),49.8% (inactive)
12,Oc1c(N=Nc2nn[nH]n2)ccc2ccccc12,77.1% (inactive)
